Screening results deposited in PubChem BioAssay by several laboratories.
E-sel TNF inh = E-selectin induction blockers in HUVEC – imaging, immunofluorescence, high content, primary screen. HUVEC TNFa-induced E-selectin immunofluorescence. inhibition, % at 2 µM. 120,000 tested, 0.71% active. AID 1246, 2008;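 active = inhibition above the batch mean plus 3 SD, and confirmed as a hit on visual image review, cut at about 43% in these data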;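 note: 0% = TNF-stimulated DMSO wells and 100% = unstimulated control wells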
sEH act = soluble epoxide hydrolase activators, primary screen, biochemical, human sEH; Bifunctional epoxide hydrolase 2 (Homo sapiens), P34913; purified human sEH enzymatic activity, activator screen; activation, % at 2 µM; 91,000 tested, 0.04% active; AID 717, 2007; in the data active = activation above about 37%
Target sequence (P34913 whole entry, looked up): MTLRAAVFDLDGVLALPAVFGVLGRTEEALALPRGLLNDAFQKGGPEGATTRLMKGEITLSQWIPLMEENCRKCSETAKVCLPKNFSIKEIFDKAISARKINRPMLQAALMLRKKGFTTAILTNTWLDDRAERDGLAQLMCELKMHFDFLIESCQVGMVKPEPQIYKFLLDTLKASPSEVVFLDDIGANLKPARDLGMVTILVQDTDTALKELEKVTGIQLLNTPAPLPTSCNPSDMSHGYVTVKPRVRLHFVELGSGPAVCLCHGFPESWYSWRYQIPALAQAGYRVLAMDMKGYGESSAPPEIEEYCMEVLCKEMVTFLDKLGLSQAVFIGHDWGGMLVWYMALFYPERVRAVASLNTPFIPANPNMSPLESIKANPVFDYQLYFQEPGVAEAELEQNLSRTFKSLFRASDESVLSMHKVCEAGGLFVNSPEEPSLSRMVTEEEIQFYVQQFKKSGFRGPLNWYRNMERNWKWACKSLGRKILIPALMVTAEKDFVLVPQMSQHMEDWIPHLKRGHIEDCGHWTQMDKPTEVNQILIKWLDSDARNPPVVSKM
sEH inh = soluble epoxide hydrolase inhibitors, primary screen, biochemical, human sEH | Bifunctional epoxide hydrolase 2 (Homo sapiens), P34913 | 91,000 tested, 0.34% active | recombinant human sEH enzymatic activity assay | inhibition, % at 2 µM | AID 707, 2007; in the data active = inhibition above about 80%
F-actin modifier = modifiers of F-actin cytoskeleton organization, primary screen, imaging, HUVEC, phalloidin staining, high-content imaging; HUVEC TNFa F-actin phalloidin imaging; inhibition, % at 2 µM; 91,000 tested, 0.18% active; AID 836, 2007;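 active = inhibition above the batch mean plus 3 SD and confirmed as a hit by visual image inspection, cut at about 30% in these data, passing the limit was not always enough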
SDO1 yeast rescue = growth rescue of sdo1-depleted yeast, primary screen, S. cerevisiae, bone marrow failure model. S. cerevisiae sdo1-depleted JHY4D growth rescue, OD600 30 h; active compounds read high; pdr5 snq2 efflux-pump mutant strain. z-score at 10 µM. 140,000 tested, 0.21% active. AID 817, 2007;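 active = z-score above 3 at both the 24 hr and the 30 hr optical density reads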;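 note: z-score against mean and SD of all compound wells on the same plate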
Phagocytosis inh = inhibitors of macrophage phagocytosis, primary screen, imaging, J774A.1 cells, IgG beads; J774A.1 macrophage IgG-bead phagocytosis; inhibition, % at 5 µM; 110,000 tested, 0.07% active; AID 1029, 2008;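 active = inhibition above the mean of the plate negative controls plus 5 SD, cut at about 13% in these data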;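 note: phagocytic index as fraction of beads internalized from green versus red external bead signal; plate controls were DMSO negative control for no effect and cytochalasin-D positive control for full effect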
sdo1 rescue conf = SDO1-depleted yeast growth rescue, concentration-response, diseases of bone marrow failure, JHY4D, OD600; 440 tested, 44% active; shares compounds with SDO1 yeast rescue; S. cerevisiae JHY4D (SDO1-depleted) growth rescue, 30 h; active compounds read high; efflux-deficient strain, SNQ2 and PDR5 mutated; OD recovery (test concentration not listed);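 active = yeast growth recovered at 30 hours, either rising with dose fitted slope above 0.001 or with average optical density gain above 0.07, some results past the limit were not filed as active; inactive = growth falling with dose or no effect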;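 note: gain in OD600 from 0 h to 30 h averaged across all seven doses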
Numbers without * were called inactive; · = not tested or not shown; ! = not active in a repeat; [ ] = dose if it differs, or a comment. An excerpt weighted towards active compounds, which were near 0.96% of everything screened.

SMILES	E-sel TNF inh	sEH act	sEH inh	F-actin modifier	SDO1 yeast rescue	Phagocytosis inh	sdo1 rescue conf
COc1ccc(CNC(=O)C2CC(c3cccc(OC)c3)=NO2)cc1 (stereo unspecified)	·	-17	16	-6	-0.39	3	·
CC(C)NC(=O)COC(=O)c1cc(F)c(F)cc1Cl	4	-8	8	-1	5.6*	0	0.085*
COc1ccccc1OCc1ccc(C(=O)NCCN(C)C)o1	-25	7	-5	·	2.7	·	0.097*
CCN1CCN(CC(=O)Nc2cccc(C)c2)C(=O)C1=O	7	1	-2	4	·	·	·
CC(NC(=O)COc1ccc(Br)cc1)C(=O)O (stereo unspecified)	9	-5	3	16	0.5	0	·
Cc1cc(C)c(NC(=S)N2CCC(N(C)CC3CCCO3)CC2)c(C)c1 (stereo unspecified)	-6	16	-18	12	3.6*	·	0.096*
O=C(Cn1ncc2c(=O)oc3ccccc3c21)N1CCC(N2CCCCC2)CC1	-3	·	·	·	-0.17	-1	·
O=C(Nc1cccc(Cl)c1)C1CCCN(S(=O)(=O)c2cnc[nH]2)C1 (stereo unspecified)	2	·	·	7	1.5	0	·
Cc1ccc(Cl)cc1-c1ccc(C=Nc2ccc(N3CCOCC3)cc2)o1	·	·	·	·	-0.41	-8	·
COc1ccc(OC)c(C2=NOC(C(=O)NCc3ccco3)C2)c1 (stereo unspecified)	7	-13	12	-14	7.6*	1	0.036
O=[N+]([O-])c1ccc(N/N=C\c2ccccc2OCc2ccccc2)cc1	39	·	·	·	1.8	·	0.06
COC(=O)c1ccccc1S(=O)(=O)N1CCn2cccc2C1C (stereo unspecified)	-10	·	·	·	·	·	·
Cc1noc(C)c1S(=O)(=O)N1CCCC(C(=O)NCCC2=CCCCC2)C1 (stereo unspecified)	21	-70	71	30	-1	0	·
O=C(NCc1ccccc1Cl)c1ccccc1CCc1ccccc1	-10	·	·	·	7.1*	3	0.082*
COCCCN1C(=O)C(O)=C(C(=O)c2ccco2)C1c1ccccc1 (stereo unspecified)	·	·	·	·	2	-1	0.097*
O=C(Nc1cccc(Cl)c1)c1ccc(OC(=S)N2CCOCC2)cc1	2	·	·	·	·	·	·
CCN(CC)S(=O)(=O)c1ccc(-c2nnc(SCC(=O)Nc3ccc(OC)c(OC)c3)o2)cc1	4	5	-5	-3	2.8	-2	0.064
Cc1ccc(/C(O)=C2\C(=O)C(=O)N(CC(C)O)C2c2cccc(F)c2)cc1 (stereo unspecified)	-33	·	·	·	2.6	0	0.065
Cc1nc(SCC(O)CO)c([N+](=O)[O-])[nH]1 (stereo unspecified)	-14	12	-9	10	-0.13	0	·
COc1ccccc1NC(=O)CSc1nnc(-c2ccncc2)o1	-47	-8	9	-7	0.67	-2	·
O=C1CC(C(=O)Nc2cccc(F)c2)n2ncnc2N1 (stereo unspecified)	1	·	·	·	·	·	·
CC(C)(C)c1cc(C(=O)N/N=C/c2ccco2)n[nH]1	8	·	·	·	9.9*	-10	0.071*
CC(=O)N[C@@H](Cc1c[nH]c2ccccc12)C(=O)OCC(=O)NCc1ccc2c(c1)OCO2	-34	·	·	·	·	·	·
CC(C(=O)NC1CCCC1)N(C(=O)c1snc(C(N)=O)c1N)c1ccc2c(c1)OCCO2 (stereo unspecified)	·	2	-2	6	14*	-4	0.08*
CC(C)CCNC(=O)CNC(=S)N(Cc1ccccc1)Cc1cccnc1	·	·	·	·	1.4	-11	·
SMILES	E-sel TNF inh	sEH act	sEH inh	F-actin modifier	SDO1 yeast rescue	Phagocytosis inh	sdo1 rescue conf
COc1ccc(C(=O)Nc2ccc3c(c2)C(=O)c2ccccc2C3=O)cc1OC	-21	·	·	·	-0.15	-9	·
COc1ccccc1C(=O)NNC(=S)NC(=O)c1ccco1	-1	·	·	·	-1.2	1	·
O=C(Oc1ccc(/C=N/O)cc1)c1ccccc1	-20	16	-14	-16	-1	0	·
O=C(Oc1nsnc1N1CCOCC1)N1CCCCC1	29	26	-33	-1	·	·	·
Cc1cc(C)nc(SCC(=O)NC2=NN=C(c3ccc(Br)cc3)CS2)n1	30	14	-16	9	1.1	·	0.083*
COc1ccc(NC(=O)Cn2cccc2)cc1Cl	-63	6	-5	-16	-0.19	-2	·
CCC(=O)OC1c2ccccc2C(=O)N1Cc1ccccc1 (stereo unspecified)	·	-7	8	-16	0.37	0	·
COc1ccc(NC(=O)CSc2nc(N3CCCCC3)nc(N3CCCCC3)n2)cc1	-29	-1	0	0	1.1	·	0.084*
COc1ccc(-c2nnc(SCC(=O)Nc3ccccc3OC)o2)cc1	1	0	-2	7	7.5*	·	0.1*
Cc1cc(O)c(-c2cc(C(=O)Nc3ccc(S(=O)(=O)N4CCOCC4)cc3)[nH]n2)cc1C	-17	6	-7	4	1.6	0	0.091*
COCCNC(=O)C(c1cccs1)N(Cc1ccccc1)C(=O)Cn1nnc2ccccc21 (stereo unspecified)	14	-10	8	-3	0.64	·	·
CCc1ccccc1NC(=O)CC(O)(C(=O)OC)C(F)(F)F (stereo unspecified)	0	5	-2	-10	3.1*	0	0.066
CN1CC=C2C(C#N)=C(N)C(C#N)(C#N)[C@H](c3ccoc3)[C@H]2C1	-35	29	-32	-2	3.4*	-1	0.05
Cc1ccccc1S(=O)(=O)c1c(C)cc(C)n(CC(C)C)c1=O	-3	-8	5	18	5.5*	0	0.11*
NC(=O)c1ccccc1-c1nc(-c2ccccc2)no1	-45	·	·	·	11*	0	0.055
Cn1c(=O)c2[nH]c(CNCc3ccccc3Cl)nc2n(C)c1=O	-9	-9	11	7	1.4	-1	0.069
COc1ccccc1NC(=O)CSc1nc(C)c2c(c1C#N)CCCC2	-5	9	-10	0	1.9	2	0.078*
Cc1ccc(S(=O)(=O)N2CCN(C(=O)CSc3nc4ccccc4c(=O)[nH]3)CC2)cc1	·	-10	11	·	-0.26[5 µM]	·	·
CC(C)NC(=O)CSc1nc(N)c(-c2ccccc2)c(=O)[nH]1	-40	·	·	·	·	·	·
CCOc1ccc(CCNC(=O)C2CCN(C(=O)N(C)C)CC2)cc1OCC	·	·	·	-9	2	0	0.055
C=CCN(CC=C)S(=O)(=O)c1ccc(NC(=S)NC(=O)/C=C/c2ccc(C)cc2)cc1	31	3	-1	-2	0.28	-1	·
Cn1nc(OC(=O)Nc2ccccc2)cc1C(F)(F)F	28	-2	-1	·	3.3*!	-3	0.077*
CC(C)NC(=O)CSCc1cccc(Br)c1	4	0	-4	14	5.2*	-1	0.064
CC1(C)OC2OC(C(=O)N/N=C/c3cc(Br)ccc3O)C3OC(C)(C)OC3C2O1 (stereo unspecified)	7	·	·	·	-0.41	-12	·
